Assay outcomes as filed in PubChem BioAssay.
Sampled rows, rich in hits. Any-hit rate of the full collection: about 19%.
Pf growth 96h: Primary qHTS for delayed death inhibitors of the malarial parasite plastid, 96 hour incubation; P. falciparum luciferase reporter growth, 96 h; Potency, µM (highest dose often 28.7 µM), without a hit: at the top dose activity change, negative = inhibition, usual class: inhibitors; 6.9% of 320,000 active; also: potency is read from the fitted curve at half-maximal effect; % is scaled to controls: 0 for no effect and ±100 for the full control effect
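Parasite growth measured via integrated firefly luciferase reporter in P. falciparum. Infected erythrocytes at 2% hematocrit, 0.05% parasitemia final were treated 96 hours at 37 C under 5% CO2, and luminescence was read.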
Shiga toxin inh: A qHTS for Small Molecule Inhibitors of Shiga Toxin | Vero cells, Shiga toxin protein synthesis inhibition reporter | inhibition, % at 38.7 µM | 9.2% of 290,000 active | AID 2315, 2010; in the data active = inhibition mostly above about 28%, no sharp cut-off; inactive = mostly below about 43%; also: 0% is about no effect
SARS PLP yeast: qHTS of Yeast-based Assay for SARS-CoV PLP; Potency, µM (titrated, usually from 32.9 µM), for the others: top-dose activity, positive = growth rescue, hits mostly activators; AID 485353, 2010; S. cerevisiae expressing SARS-CoV PLpro, growth rescue; 0.19% of 330,000 active; calls by dose curve; also: potency is read from the fitted curve at half-maximal effect; 0% is about no effect; nearly all actives have a fitted effect of over 55% in size
Pf growth 48h: Primary qHTS for delayed death inhibitors of the malarial parasite plastid, 48 hour incubation | P. falciparum luciferase growth in erythrocytes, 48 h | Potency, µM (series often up to 28.7 µM), for inactives: at the top dose activity change, negative = inhibition, most hits filed as inhibitors | 5.9% of 310,000 active | AID 504832, 2011; also: potency is read from the fitted curve at half-maximal effect; % is scaled to controls: 0 for no effect and ±100 for the full control effect
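Compounds are pin-transferred into medium, infected erythrocytes (2% hematocrit, 0.1% parasitemia final) are added, and plates sit one parasite generation at 37 C in 5% CO2. Detection reagent is then added and luminescence measured.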
AMA1 RON2 block: qHTS for Inhibitors of AMA1-RON; Towards Development of Antimalarial Drug Lead: Primary Screen | Plasmodium falciparum AMA1 (3D7) - RON2 peptide interaction | AlphaScreen AMA1-biotinylated RON2 peptide binding | Potency, µM (doses to about 58.2 µM), without a hit: at the highest dose activity change, negative = inhibition, usual class: inhibitors | 0.2% of 360,000 active;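 also: potency is read from the fitted curve at half-maximal effect; 0% = vehicle wells and -100% = peptide control; nearly all actives have a fitted effect of over 45% in size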
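AMA1 (3D7) with his tag at 25 nM final met compounds first, then biotinylated RON2 peptide at 25 nM; detection used donor plus acceptor beads, 10 µg/mL apiece, read by AlphaScreen after 30 min at room temperature.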
CHX counter: Cycloheximide Counterscreen for Small Molecule Inhibitors of Shiga Toxin | cell reporter, cycloheximide protein synthesis inhibition counterscreen | max response, % | 12% of 300,000 active; in the data active = max response mostly above about 13%, no sharp cut-off; inactive = mostly below about 14%; also: read at 38.3 µM for the half of the compounds with a filed dose; 0% is about no effect
Starred values were filed as active, the others as inactive; ? = inconclusive; · = no result given; [ ] = dose if it differs, or a comment. Unless noted, calls follow the shape of the dose curve; as a rule, active = well fitted curve in the direction sought with a large enough effect; inconclusive = small, poorly fitted or top-dose-only effect, or another doubt; inactive = no such curve, though single readings can be large; an effect the other way counts as inactive or inconclusive.

SMILES	Pf growth 96h	Shiga toxin inh	SARS PLP yeast	Pf growth 48h	AMA1 RON2 block	CHX counter
COc1ccc(CCNC(=O)c2ccc(Cl)cc2)cc1	?	-8	6%	·	-5%	10
Cc1cc(NC(=O)C2CCCC2)n(-c2nc3ccccc3[nH]2)n1	10µM*	13	4%	8.3µM*	46%	9
Cn1c(=O)c2sccc2n(Cc2cccc(Br)c2)c1=O	?	-6	-6%	31%	4%	-2
COc1cccc(N(C(=O)c2snc(C(N)=O)c2N)C(C(=O)NCC2CCCO2)c2cccs2)c1 (centres undefined)	?	3	-2%	?	-8%	-3
O=C(Nc1nnc(CCc2ccccc2)s1)c1ccccc1	?	46*	-3%	49%	27%	14*
CN(CC(=O)NCCc1ccccc1)Cc1ccco1	81%	99*	-2%	87%	0%	32*
CCCc1cc(=O)[nH]c(SCC(=O)Nc2nc3ccc(OCC)cc3s2)n1	22%	52*	-1%	20%	-2%	14*
COc1ccccc1CN1CC(C(=O)N2CCC(C(=O)c3ccccc3)CC2)CCC1=O (centres undefined)	25%	58*	-1%	?	1%	36*
O=C(NCc1ccccn1)c1ccc(Cl)cc1Cl	·	51*	-5%	36%	12%	28*
CC1CCCN(C(=O)c2cc(F)c(F)cc2Cl)C1 (centres undefined)	1%	12	3%	3%	-3%	-2
Cc1nnc(SCC(=O)Nc2sc3c(c2C#N)CCCC3)[nH]c1=O	15µM*	-4	0%	7%	-8%	-1
O=C(O)c1cccc(N2CCCC2=O)c1	-22%	-11	-1%	4%	-7%	5
Cc1cccc(-c2cc(C(=O)N3CCCc4ccccc43)c3ccccc3n2)c1	?	7	-21%	8.3µM*	-23%	22*
COC(=O)c1[nH]c2ccc(C)cc2c1NC(=O)CN1CCCc2ccccc21	2.3µM*	27	-29%	4.1µM*	-12%	15
Clc1ccc(CN2CCN(c3ncccn3)CC2)c(Cl)c1	7%	14	5%	-3%	16µM*	7
O=C(NCCCl)Nc1ccccc1NS(=O)(=O)c1cccs1	·	·	-3%	·	-2%	·
NC(=O)NC(=O)c1nccnc1C(=O)O	101%	-5	2%	20%	0%	-2
CCOC(=O)c1c(C)nc(C)c2c(=O)oc3ccccc3c12	0%	93*	0%	68%	5%	33*
Cc1ccccc1NS(=O)(=O)c1cc(C(=O)Nc2ccccc2-c2ccccc2)ccc1Cl	-16%	-9	-10%	?	-8%	1
CCCCCCCCCCCCCCCCC(C(=O)O)C(O)(CC(=O)O)C(=O)O (centres undefined)	-22%	·	·	-5%	·	·
N#Cc1ccc(N/N=C/c2cn(-c3ccccc3)nc2-c2ccccc2)c([N+](=O)[O-])c1	0.52µM*	10	-6%	?	-3%	-2
COc1ccc(/C=N/Nc2cc(C)nc3ccc(Br)cc23)cc1	0.47µM*	-20	-2%	0.26µM*	?	-4
CC1CCCCN1C(=O)CSc1nc(C2CC2)nc2ccccc12 (centres undefined)	-41%	-5	-2%	?	11%	-7
CN(C)S(=O)(=O)c1ccc(C(=O)Nc2ccc(F)cc2F)cc1	15%	15	-6%	12%	1%	8
CN1c2ccccc2-c2nc3ccccc3n2C1c1ccccn1 (centres undefined)	·	24	-9%	9.3µM*	65%	21
SMILES	Pf growth 96h	Shiga toxin inh	SARS PLP yeast	Pf growth 48h	AMA1 RON2 block	CHX counter
COc1ccccc1CCNC(=O)c1ccc(NC(=O)CC2SC(N3CCCCC3)=NC2=O)cc1 (centres undefined)	10µM*	·	2%	12µM*	-5%	·
O=c1c(Cl)c(NCCCO)cnn1-c1nc2ccccc2[nH]1	463%	137*	-32%	348%	9%	84*
CCC(C)Sc1ccc([C@H]2N[C@@](Cc3ccccc3)(C(=O)OC)[C@H]3C(=O)N(C)C(=O)[C@@H]23)cc1 (some centres undefined)	?	·	9%	1µM*	-11%	·
CCC(C)Sc1nc2c(c(=O)[nH]c(=O)n2C)n1Cc1ccc(Cl)cc1 (centres undefined)	·	-20	-4%	10µM*	-8%	-2
Cc1c(CC(=O)O)c(=O)oc2cc(OCc3ccc(F)cc3F)ccc12	35%	10	-3%	·	-9%	5
C[C@H]1[C@H](C)CC[C@]2(C)CC[C@]3(C)C(=CC[C@@H]4[C@@]5(C)CC[C@@H](O)[C@](C)(C(=O)O)[C@@H]5CC[C@]43C)[C@H]12	13µM*	-3	1%	?	·	-2
CCc1nc2ccc(C(=O)Nc3cc(-c4ccccc4)ccc3OC)cn2c1N(CCN(C)C)CC1CC1	·	·	·	·	-17%	·
CCOC(=O)C1CCN(C(=O)C2CCN(S(=O)(=O)c3ccc4ccccc4c3)CC2)CC1	1%	7	5%	?	-18%	-1
COc1ccc(C(=O)c2c[nH]c(C(=O)NCC3CCCO3)c2)cc1 (centres undefined)	?	28	-9%	-30%	-18%	21*
CC1CCC/C(=C\c2ccc(O)cc2)C1=O (centres undefined)	·	·	·	·	1%	·
CC(/C=C/c1ccccc1)=N\NC(=O)Cn1cncn1	-1%	15	-3%	8%	5%	6
CCSC1=NCCN1C(=O)Cc1ccc(-c2ccccc2)cc1	6%	-6	0%	?	9%	8
Cn1cc(-c2coc3c(C(=O)NCc4cccs4)cccc23)cn1	·	·	·	·	-6%	·
O=C(/C=C/c1ccc2c(c1)OCCCO2)c1ccccc1O	234%	171*	-34%	199%	-28%	78*
O=C(NCCc1c[nH]c2ccccc12)C(=O)Nc1ccccc1	?	83	-2%	130%	0%	29*
